The values that follow come from PubChem BioAssay (NCATS).

Molecules are shown by their SMILES. Results filed as inconclusive are left out. Active and inactive are the calls of the source. Unless noted, calls come from the whole dose curve; as a rule, active = well fitted curve in either direction with a large enough effect (not every such curve was filed as active); inconclusive = small, poorly fitted or top-dose-only effect, or another doubt; inactive = flat fitted curve, though single readings scatter. Bounds are passed on as bounds.

In assay [1] the target is Lysosomal acid glucosylceramidase (Homo sapiens) (UniProt P04062). Nature of the assay: Glucocerebrosidase-p2 (AID 348; in the data active = potency below about 10 µM; note: potency is the fitted concentration of half-maximal effect). As to conditions: purified GBA, blue fluorogenic substrate, 40 min. In a few lines:
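Compounds titrated from 0.6 nM upwards against 0.2 nM enzyme in pH 5.9 citric acid/KH2PO4, taurocholate, tween-20; blue fluorogenic substrate 80 uM, 40 min room temperature, stopped and read Ex 365/Em 440 for AC50.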

The nature of assay [2]: AP1 Signaling Pathway (AID 357). Note: % is set by controls: 0 for no effect and ±100 for the full control effect. As to conditions: ME-180 AP-1-bla reporter, EGF-induced, beta-lactamase ratio, 5 h; at 7.69 µM (top of the series) unless noted. In a few lines: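 ME-180 cells with beta-lactamase reporter under AP-1 response element, stimulated with EC50 EGF; compounds tested in titration series, 5 h at 37 °C. CCF4 substrate added 2.5 h at room temperature; 460/530 nm emission ratio gave %activity and AC50.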

Assay [3] has as its target Cytochrome P450 1A2 (Homo sapiens) (UniProt P05177). Nature of the assay: p450-cyp1a2 (AID 410; calls by dose curve;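 note: -100% = full effect of reference inhibitor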). As to conditions: recombinant CYP1A2, luciferin-ME demethylation, luminescence; series mostly up to 57 µM. The procedure, abridged: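 Human CYP1A2 (20nM) demethylated Luciferin-ME at its Km (100uM) in 100mM KPO4. After 10 min compound preincubation, NADPH regeneration ran the reaction 60 min at room temperature. Luciferin was read by luminescence, normalized to 57 uM furafylline.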

A short description of assay [4]: NFAT Signaling Pathway (AID 444).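 Note: carbachol stimulus at about its EC50 of 1 µM final; % is set by controls: 0 for no effect and ±100 for the full control effect.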 As to conditions: Jurkat NFAT-bla M1, carbachol, beta-lactamase ratio, 5 h; at 7.69 µM (top of the series) unless noted. The procedure, abridged:
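Jurkat cells with NFAT-driven β-lactamase reporter and co-expressed M1 receptor, stimulated with carbachol (final 1 uM, ~EC50), compound titration, 5 h at 37 °C. CCF4 loaded 1 h at RT; 460/530 nm ratio gave %activity and AC50.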

Assay [5] in a line: Stat Signaling Pathway (AID 446).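 Note: ME-180 cervical cancer cells given 40 pM IL-6 alongside compound; SIE-controlled beta-lactamase reporter measured as 460/530 nm FRET emission ratio; % is set by controls: 0 for no effect and ±100 for the full control effect.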 As to conditions: ME-180 SIE beta-lactamase reporter, IL-6 stimulated, 5 h; at 7.69 µM (top of the series) unless noted. The procedure, abridged: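 Screening format detects activators and inhibitors alike: ME-180 SIE-bla cells stimulated at 40 pM IL-6 for 5 hrs with compound, then dual-emission beta-lactamase read at 405 nm excitation.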
The target of assay [6] is Glucocorticoid receptor (Homo sapiens) (UniProt P04150). Nature of the assay: GR-EFC Redistribution (AID 451; calls by dose curve; note: potency is the fitted concentration of half-maximal effect). As to conditions: CHO-K1 GR-EFC translocation, beta-gal luminescence, 2 h. The procedure, abridged: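 CHO-K1 cells expressing nuclear EA and GR-ED fragments of b-gal; compounds titrated up to 46 uM final, 2 h at 37 C. GR nuclear translocation read as complemented b-gal luminescence after 1 h RT detection.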
Glucocorticoid receptor (Homo sapiens), sequence (P04150 whole entry, looked up, the tested form may be a part): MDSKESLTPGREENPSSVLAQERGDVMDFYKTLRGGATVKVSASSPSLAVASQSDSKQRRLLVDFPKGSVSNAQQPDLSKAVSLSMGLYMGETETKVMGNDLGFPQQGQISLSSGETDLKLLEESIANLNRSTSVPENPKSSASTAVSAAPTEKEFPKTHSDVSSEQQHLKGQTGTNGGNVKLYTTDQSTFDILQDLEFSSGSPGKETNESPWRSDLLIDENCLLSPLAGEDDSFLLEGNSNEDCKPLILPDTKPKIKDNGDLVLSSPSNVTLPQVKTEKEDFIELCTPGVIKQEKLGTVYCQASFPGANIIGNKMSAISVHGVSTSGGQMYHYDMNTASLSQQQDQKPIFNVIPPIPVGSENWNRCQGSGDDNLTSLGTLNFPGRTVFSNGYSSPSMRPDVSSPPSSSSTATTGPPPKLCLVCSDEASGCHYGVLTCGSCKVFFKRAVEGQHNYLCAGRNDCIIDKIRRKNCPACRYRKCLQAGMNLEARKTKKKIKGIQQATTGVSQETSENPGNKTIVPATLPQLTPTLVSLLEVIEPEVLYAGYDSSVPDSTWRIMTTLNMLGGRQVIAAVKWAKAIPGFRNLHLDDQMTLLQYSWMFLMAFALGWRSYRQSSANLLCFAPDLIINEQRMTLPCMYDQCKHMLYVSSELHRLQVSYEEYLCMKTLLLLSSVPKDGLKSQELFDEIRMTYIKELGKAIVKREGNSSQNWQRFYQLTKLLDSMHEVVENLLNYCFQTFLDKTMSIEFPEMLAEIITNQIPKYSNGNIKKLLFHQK

For assay [7], the target named is Mitogen-activated protein kinase 10 (Mus musculus) (UniProt Q61831). Nature of the assay: JNK3 AlphaScreen Assay (AID 530).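 Note: kinase came from lysate of stimulated human HepG2 cells; signal reports phosphorylation of biotinylated GST-cJun 1-79 at Ser73 with 10 µM ATP; % is set by controls: 0 for no effect and ±100 for the full control effect.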 As to conditions: JNK3 lysate, c-Jun phosphorylation; series mostly up to 57.1 µM. The procedure, abridged:
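qHTS format: compounds tested as titrations against IL-1beta/TNF-alpha-activated HepG2 lysate JNK3 with biotin-GST-cJun substrate and 10 uM ATP at room temperature. Loss of anti-phospho-cJun AlphaScreen signal indicates inhibition.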

Assay [8] addresses 3',5'-cyclic-AMP phosphodiesterase 4B (Homo sapiens) (UniProt Q07343). Nature of the assay: qHTS Assay for Inhibitors of PDE-IV (AID 607; active = well fitted activation curve with a large enough effect in the main read-out, with a control signal flat, not every such curve was filed as active; note: % of control where 0% means no effect). As to conditions: HEK293 ACTOne CNG channel cells, membrane potential fluorescence; series mostly up to 22.9 µM. The procedure, abridged: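 The readout is membrane depolarisation from a cAMP-sensing CNG channel, detected with a potential dye at ex 535/em 590. Cells were HEK293-derived (endogenous PDE-IV) at 1000 cells/well, titrated up to 22.9 uM final.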
(In general: Quantitative high-throughput screening tests each substance at several concentrations.)

Assay [9] is described as follows: qHTS Assay for Lipid Storage Modulators (AID 1519; calls by dose curve). As to conditions: Drosophila S3 cells, BODIPY lipid droplet/cell ratio, laser cytometry, cells loaded with oleic acid; for activity change, negative = inhibition: at 57.5 µM (top of the series). In a few lines:
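Cells seeded at 5,000 per well were treated with compounds over a concentration series and loaded with oleic acid (400 uM, as added). Lipid droplet fluorescence (488 nm excitation, 500-530 nm channel) was read by laser-scanning cytometry and normalized to 20 uM Triacsin C.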

A short description of assay [10]: Primary qHTS for small molecule stabilizers of the endoplasmic reticulum resident proteome: Secreted ER Calcium Modulated Protein (SERCaMP) assay (AID 1508630; active = well fitted curve in the direction sought with a large enough effect; an effect the other way counts as inactive or inconclusive; note: % is set by controls: 0 for no effect and ±100 for the full control effect). As to conditions: SH-SY5Y GLuc-SERCaMP (Gaussia luciferase released on ER calcium loss) secretion, thapsigargin, luminescence; series mostly up to 38.4 µM. In a few lines: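 GLuc-SERCaMP-expressing SH-SY5Y cells, pretreated 16 h with compound, are challenged with thapsigargin to empty ER calcium stores; after 4 h, coelenterazine is added directly to the medium and luminescence is imaged.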

The target of assay [11] is Cytochrome P450 3A4 (Homo sapiens) (UniProt P08684). Nature of the assay: qHTS Assay for Inhibitors and Substrates of Cytochrome P450 3A4 (AID 884; active = well fitted curve in the direction sought with a large enough effect; an effect the other way counts as inactive or inconclusive; note: % is set by controls: 0 for no effect and ±100 for the full control effect; nearly all actives have a fitted effect of over 50% in size). As to conditions: recombinant CYP3A4, Luciferin-PPXE luminescence; series mostly up to 57.1 µM. In a few lines:
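20 nM human CYP3A4 with 25 uM Luciferin-PPXE (at KM) in 200 mM KPO4, preincubated 10 min with compound; NADPH regeneration started a 60 min RT reaction. Luciferin detected by luminescence, normalized to 57 uM ketoconazole as full inhibition.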

The target is the same in assay [12]. Put plainly: qHTS Assay for Activators of Cytochrome P450 3A4 (AID 885; active = well fitted curve in the direction sought with a large enough effect; an effect the other way counts as inactive or inconclusive; note: potency is the fitted concentration of half-maximal effect; nearly all actives have a fitted effect of over 65% in size). As to conditions: recombinant CYP3A4, Luciferin-PPXE luminescence, 60 min; series mostly up to 57.1 µM. The procedure, abridged: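 Steps: enzyme/substrate mix dispensed; compound added, 10 min RT; NADPH regeneration solution added, 60 min RT; luciferin detection buffer stops reaction; 20 min later luminescence measured.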

Assay [13] concerns the target Cytochrome P450 2C9 (Homo sapiens) (UniProt P11712). Put plainly: qHTS Assay for Inhibitors and Substrates of Cytochrome P450 2C9 (AID 883; active = well fitted curve in the direction sought with a large enough effect; an effect the other way counts as inactive or inconclusive; note: nearly all actives have a fitted effect of over 60% in size; note: potency is the fitted concentration of half-maximal effect). As to conditions: recombinant CYP2C9, luciferin-H luminescence, 60 min; series mostly up to 57.1 µM. In a few lines:
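10nM CYP2C9 + 100uM Luciferin-H (=KM), 25mM KPO4; cpd 10 min 37C; NADPH regen, 60 min 37C; stop/detect with P450 Glo-Buffer 20 min; luminescence. Norm. to 57uM sulphaphenazole as full inhibition.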

Assay [14] addresses Cytochrome P450 2C19 (Homo sapiens) (UniProt P33261). Put plainly: qHTS Assay for Inhibitors and Substrates of Cytochrome P450 2C19 (AID 899; active = well fitted curve in the direction sought with a large enough effect; an effect the other way counts as inactive or inconclusive; note: potency is the fitted concentration of half-maximal effect; nearly all actives have a fitted effect of over 60% in size). As to conditions: recombinant CYP2C19, luciferin-H EGE luminescence; series mostly up to 57.1 µM. In a few lines: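 Luminescent read-out of luciferin formed from Luciferin-H EGE (10uM, equal to KM). Enzyme 5nM in 50mM KPO4; compound added, 10 min at 37C, then NADPH regenerating system for 60 min at 37C. Full inhibition defined by 57uM ketoconazole.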

Assay [15] can be described thus: qHTS Assay for Identification of Small Molecule Agonists for Hypoxia Response Element Signaling Pathway (AID 914; active = well fitted activation curve with a large enough effect in the signal ratio, with a control signal flat, not every such curve was filed as active; the % refers to the signal ratio; note: % of control where 0% means no effect). As to conditions: ME-180 (cervical carcinoma) HRE-bla reporter, beta-lactamase ratio, CoCl2, 17 h; activation: stronger effect = higher value. The procedure, abridged:
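In Opti-MEM containing 0.5% dialyzed FBS and 10 mM HEPES, ME-180 HRE-bla cells received a compound titration and EC50 CoCl2. They were incubated 17 hours, then CCF4-loaded 2.5 hours at room temperature before ratio reading.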

[16] abbreviates: measured here: cell count channel max response.
[17] abbreviates: measured here: lipid channel max response.

3',5'-cyclic-AMP phosphodiesterase 4B (Homo sapiens), sequence (Q07343 whole entry, looked up): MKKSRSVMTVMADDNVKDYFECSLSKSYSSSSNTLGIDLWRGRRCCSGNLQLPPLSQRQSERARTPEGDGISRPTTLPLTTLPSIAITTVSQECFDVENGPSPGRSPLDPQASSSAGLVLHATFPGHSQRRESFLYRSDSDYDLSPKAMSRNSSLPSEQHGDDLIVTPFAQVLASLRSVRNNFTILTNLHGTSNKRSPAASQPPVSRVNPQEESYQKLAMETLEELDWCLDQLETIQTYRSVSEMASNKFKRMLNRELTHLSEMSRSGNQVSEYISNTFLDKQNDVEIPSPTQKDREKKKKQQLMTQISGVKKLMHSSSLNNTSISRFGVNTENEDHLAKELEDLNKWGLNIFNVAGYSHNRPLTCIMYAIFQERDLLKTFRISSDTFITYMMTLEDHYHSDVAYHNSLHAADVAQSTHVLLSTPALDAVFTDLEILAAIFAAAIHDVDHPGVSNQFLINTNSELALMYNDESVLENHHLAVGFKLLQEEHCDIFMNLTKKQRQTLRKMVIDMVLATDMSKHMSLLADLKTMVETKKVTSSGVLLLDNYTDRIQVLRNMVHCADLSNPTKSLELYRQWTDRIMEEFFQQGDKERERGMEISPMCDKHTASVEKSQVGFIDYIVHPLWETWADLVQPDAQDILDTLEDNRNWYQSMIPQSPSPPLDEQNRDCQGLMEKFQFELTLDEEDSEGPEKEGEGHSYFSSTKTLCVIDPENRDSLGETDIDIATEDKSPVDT
Cytochrome P450 1A2 (Homo sapiens), sequence (P05177 whole entry, looked up): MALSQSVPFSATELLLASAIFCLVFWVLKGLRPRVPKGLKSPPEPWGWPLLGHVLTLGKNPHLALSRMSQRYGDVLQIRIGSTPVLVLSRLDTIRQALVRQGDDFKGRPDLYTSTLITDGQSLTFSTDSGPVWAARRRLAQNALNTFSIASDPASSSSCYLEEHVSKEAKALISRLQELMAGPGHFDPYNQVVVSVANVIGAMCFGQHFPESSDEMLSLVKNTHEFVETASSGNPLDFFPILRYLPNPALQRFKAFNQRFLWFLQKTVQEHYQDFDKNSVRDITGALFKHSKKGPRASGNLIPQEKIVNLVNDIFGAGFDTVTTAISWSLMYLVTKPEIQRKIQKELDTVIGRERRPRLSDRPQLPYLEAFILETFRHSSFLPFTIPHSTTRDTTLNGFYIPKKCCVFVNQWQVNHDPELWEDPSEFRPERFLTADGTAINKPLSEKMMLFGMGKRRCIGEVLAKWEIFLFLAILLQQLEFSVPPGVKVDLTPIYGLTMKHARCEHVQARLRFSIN
Cytochrome P450 3A4 (Homo sapiens), sequence (P08684 whole entry, looked up): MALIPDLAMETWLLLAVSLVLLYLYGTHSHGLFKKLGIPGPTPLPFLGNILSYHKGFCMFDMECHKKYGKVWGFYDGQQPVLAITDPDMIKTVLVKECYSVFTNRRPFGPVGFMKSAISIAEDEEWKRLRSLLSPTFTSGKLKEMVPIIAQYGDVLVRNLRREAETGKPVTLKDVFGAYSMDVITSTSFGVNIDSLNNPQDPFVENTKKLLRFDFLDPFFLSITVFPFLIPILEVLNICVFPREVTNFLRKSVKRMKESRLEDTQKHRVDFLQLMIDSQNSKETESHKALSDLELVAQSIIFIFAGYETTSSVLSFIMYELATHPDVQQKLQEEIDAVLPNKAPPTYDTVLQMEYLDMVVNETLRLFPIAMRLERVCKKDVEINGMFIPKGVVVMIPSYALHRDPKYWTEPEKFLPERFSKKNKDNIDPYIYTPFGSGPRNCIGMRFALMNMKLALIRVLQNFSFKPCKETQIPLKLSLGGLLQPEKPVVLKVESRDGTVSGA
Lysosomal acid glucosylceramidase (Homo sapiens), sequence (P04062 whole entry, looked up): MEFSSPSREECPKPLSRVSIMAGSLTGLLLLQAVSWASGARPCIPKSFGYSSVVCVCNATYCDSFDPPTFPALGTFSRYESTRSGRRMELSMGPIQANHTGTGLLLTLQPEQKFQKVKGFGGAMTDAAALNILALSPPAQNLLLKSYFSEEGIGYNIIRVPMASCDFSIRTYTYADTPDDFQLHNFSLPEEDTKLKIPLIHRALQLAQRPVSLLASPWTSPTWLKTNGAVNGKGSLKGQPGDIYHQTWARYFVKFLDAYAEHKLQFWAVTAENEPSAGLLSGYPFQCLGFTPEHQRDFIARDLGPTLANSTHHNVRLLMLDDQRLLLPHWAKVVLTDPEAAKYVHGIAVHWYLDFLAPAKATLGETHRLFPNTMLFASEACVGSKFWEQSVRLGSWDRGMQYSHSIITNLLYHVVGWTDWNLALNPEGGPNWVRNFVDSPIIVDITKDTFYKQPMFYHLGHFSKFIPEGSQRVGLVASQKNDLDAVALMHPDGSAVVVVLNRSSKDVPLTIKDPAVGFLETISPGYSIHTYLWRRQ
Cytochrome P450 2C9 (Homo sapiens), sequence (P11712 whole entry, looked up): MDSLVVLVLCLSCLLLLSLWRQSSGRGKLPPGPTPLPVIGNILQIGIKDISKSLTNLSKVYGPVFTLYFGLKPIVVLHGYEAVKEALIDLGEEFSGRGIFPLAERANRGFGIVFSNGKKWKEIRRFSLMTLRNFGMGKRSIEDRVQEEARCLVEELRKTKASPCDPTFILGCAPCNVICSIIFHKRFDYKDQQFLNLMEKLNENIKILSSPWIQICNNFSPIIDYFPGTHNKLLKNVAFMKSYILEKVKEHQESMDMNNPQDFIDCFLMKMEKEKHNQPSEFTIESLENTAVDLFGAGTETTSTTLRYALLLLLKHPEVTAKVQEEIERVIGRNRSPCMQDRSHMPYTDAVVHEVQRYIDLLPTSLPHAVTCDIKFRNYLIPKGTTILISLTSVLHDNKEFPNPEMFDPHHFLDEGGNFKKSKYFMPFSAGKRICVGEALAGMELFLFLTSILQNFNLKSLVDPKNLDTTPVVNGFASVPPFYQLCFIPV
Cytochrome P450 2C19 (Homo sapiens), sequence (P33261 whole entry, looked up): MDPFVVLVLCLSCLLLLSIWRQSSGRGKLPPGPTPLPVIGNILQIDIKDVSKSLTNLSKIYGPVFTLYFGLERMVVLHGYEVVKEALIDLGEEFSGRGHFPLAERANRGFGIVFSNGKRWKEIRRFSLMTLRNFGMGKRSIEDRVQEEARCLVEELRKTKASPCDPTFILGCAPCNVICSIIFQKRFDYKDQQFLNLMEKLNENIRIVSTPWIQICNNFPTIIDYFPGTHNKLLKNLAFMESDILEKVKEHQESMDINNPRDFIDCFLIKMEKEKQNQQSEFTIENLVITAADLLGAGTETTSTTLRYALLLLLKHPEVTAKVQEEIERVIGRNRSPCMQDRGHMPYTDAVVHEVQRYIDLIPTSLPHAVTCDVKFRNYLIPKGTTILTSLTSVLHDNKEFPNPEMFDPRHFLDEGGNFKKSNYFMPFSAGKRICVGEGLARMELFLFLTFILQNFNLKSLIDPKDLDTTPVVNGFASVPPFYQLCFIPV

As for `Cc1noc(C)c1C(=O)N1CCC[C@@]2(CCN(c3ncccn3)C2)C1`, the Potency in assay [1] is > 11.4 µM (inactive); in [6], > 46 µM (inactive). Moreover, the activity change, negative = inhibition in assay [2] was 2.18% (inactive); in assay [4] it was 7.6% (inactive); in assay [9], -1.94% (inactive). The Potency entry in assay [3], in assay [8] and in assay [10] was “inactive” each time. In addition, the activity, negative = inhibition in assay [5] is -3.95% (inactive). Also, the call in assay [7] was inactive. Further, the max response in [9] (setting [16]) was found to be 7.95%; in assay [9] (setting [17]), 6.75%.
On to `COCC(=O)N1CCC2(CC1)CCN(C(c1ccccc1)c1ccccc1)CC2`, for which the Potency in assay [1] is > 11.4 µM (inactive); in assay [6] it was > 46 µM (inactive); in assay [12], 25.1 µM (active). The activity change, negative = inhibition was -2.73% (inactive) in [2], -16.3% (inactive) in [4] and 1.77% (inactive) in [9]. In addition, the Potency entry in [3], in assay [8], in assay [11] and in assay [10] was “inactive” each time. Further, the activity, negative = inhibition in [5] was 1.17% (inactive). Further, the result in assay [7] was inactive. Moreover, the max response in assay [9] (setting [16]) turned out to be 1.52%; in assay [9] (setting [17]), 5.9%.
For the compound `CS(=O)(=O)N1CCC2(CCCN(c3ccncc3)C2)CC1`, the Potency in assay [1] is > 11.4 µM (inactive); in assay [6] it was > 46 µM (inactive); in assay [13], 79.4 nM (active); in assay [14], 1.26 µM (active). For the same compound, the activity change, negative = inhibition was 10.1% (inactive) in assay [2], -14.2% (inactive) in assay [4] and 4.5% (inactive) in [9]. The Potency entry in [3], in [8] and in [10] was “inactive” each time. In addition, in assay [5], the activity, negative = inhibition was -2.99% (inactive). The compound was classed as inactive in [7]. In assay [15], the activation is 20.8% (inactive). In addition, the max response in assay [9] (setting [16]) came to 17.1%; in assay [9] (setting [17]), 26.8%.
Take `COc1ccc(NC(=O)N2CC3(CCN(C(=O)c4ccc(OC)cc4)CC3)C2)cc1`: the values for the Potency in [1] and in [6] were > 11.4 µM (inactive) and > 46 µM (inactive), respectively. The figures for the activity change, negative = inhibition in assay [2], in assay [4] and in assay [9] were -11.7% (inactive), 16.6% (inactive) and 3.98% (inactive), respectively. The Potency entry in [3], in [8] and in assay [10] was “inactive” each time. In [5], the activity, negative = inhibition is -5.3% (inactive). Further, the result in [7] was inactive. The results for the max response in [9] (setting [16]) and in assay [9] (setting [17]) were 12.3% and 17.6%, respectively.
For `Cc1noc(C)c1C(=O)N1CCC2(CCN(C(=O)Nc3ccccc3)CC2)CC1`, the figures for the Potency in assay [1] and in [6] were > 11.4 µM (inactive) and > 46 µM (inactive), respectively. In addition, the activity change, negative = inhibition in assay [2] is -7.04% (inactive); in assay [4], -2.66% (inactive); in assay [9], 3.9% (inactive). In addition, the Potency result in [3], in assay [8], in assay [11] and in [10] was “inactive” in each case. The activity, negative = inhibition in [5] is -7.75% (inactive). The outcome in assay [7] was inactive. The max response was -0.903% in [9] (setting [16]) and 4.81% in assay [9] (setting [17]).
Regarding `CC(=O)N1CCC2(CC1)CN(c1ccncc1)C2`, the figures for the Potency in [1] and in [6] were > 11.4 µM (inactive) and > 46 µM (inactive), respectively. Moreover, the activity change, negative = inhibition was -4.3% (inactive) in assay [2], 0.609% (inactive) in [4] and 2.66% (inactive) in [9]. Further, the Potency result in [3], in assay [8], in assay [13] and in [10] was “inactive” each time. Besides, in assay [5], the activity, negative = inhibition was 0.403% (inactive). Moreover, the result in assay [7] was inactive. Further, the max response in [9] (setting [16]) stood at 11.6%; in assay [9] (setting [17]), 16.2%.
On to `CS(=O)(=O)N1CCC2(CC1)CN(C(=O)Nc1ccccc1)C2`, for which the Potency in [1] is > 11.4 µM (inactive); in assay [6] it was > 46 µM (inactive). Besides, the activity change, negative = inhibition is -5.74% (inactive) in assay [2], 11.2% (inactive) in assay [4] and 4.59% (inactive) in assay [9]. Further, the Potency entry in [3], in assay [8] and in [10] was “inactive” each time. For the same compound, the activity, negative = inhibition in [5] was 8.65% (inactive). The call in assay [7] was inactive. The max response in assay [9] (setting [16]) worked out at 6.27%; in assay [9] (setting [17]), 16.7%.
